Values joined by “and” are separate entries in the source; they are usually repeats but may differ in a detail not shown here. Identical values can stand only once. Inconclusive results are not listed. A number with no mark means an inactive call. Active and inactive are the calls of the source. Calls come from the whole dose curve; as a rule, active = well fitted inhibition curve with a large enough effect; inconclusive = small, poorly fitted or top-dose-only effect, or effect the other way; inactive = no such curve, though single readings can be large or run the other way.

Chain of Nuclear receptor ROR-gamma (Mus musculus) (P51450 whole entry, looked up, the tested form may be a part): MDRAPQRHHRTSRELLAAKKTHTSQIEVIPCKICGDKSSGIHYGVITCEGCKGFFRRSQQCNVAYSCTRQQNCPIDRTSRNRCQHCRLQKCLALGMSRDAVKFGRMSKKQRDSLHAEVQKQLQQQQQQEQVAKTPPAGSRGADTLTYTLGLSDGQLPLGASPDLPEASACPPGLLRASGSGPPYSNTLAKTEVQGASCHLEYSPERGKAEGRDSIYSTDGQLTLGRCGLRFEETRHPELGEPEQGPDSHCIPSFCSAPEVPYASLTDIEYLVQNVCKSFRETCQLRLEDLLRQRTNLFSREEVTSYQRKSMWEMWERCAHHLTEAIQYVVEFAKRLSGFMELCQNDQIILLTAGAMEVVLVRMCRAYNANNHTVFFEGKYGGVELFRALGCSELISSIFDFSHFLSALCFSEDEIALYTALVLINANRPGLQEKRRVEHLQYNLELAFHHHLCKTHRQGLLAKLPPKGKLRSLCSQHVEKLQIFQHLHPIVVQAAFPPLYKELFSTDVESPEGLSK

The target of the assay is Nuclear receptor ROR-gamma (Mus musculus) (UniProt P51450). Briefly: Secondary confirmation assay for inhibitors of ROR gamma transcriptional activity. Particulars: Drosophila S2 Gal4-RORgamma UAS-luciferase reporter, 20 h; series mostly up to 92.2 µM. The source says:
NIH Molecular Libraries Probe Production Network [MLPCN] NIH Chemical Genomics Center [NCGC] MLPCN Grant: R03 DA026211-01 Assay Provider: Dan Littman, New York University Keywords: NIH Roadmap, MLPCN, MLI, MLSMR, qHTS, NCGC, qHTS, nuclear hormone receptor, retinoic acid-related orphan receptor, ROR gamma Assay Overview: The retinoic acid-related orphan receptor (ROR) gamma is a transcription factor that has a central role in the differentiation of Th17 cells, a subset of T helper cells that secrete the inflammatory cytokines IL-17, IL-17F, and IL-22. Th17 cells have been implicated in graft versus host disease, autoimmune disease and asthma. ROR gamma is induced in naive T helper cells in the presence of TGF-beta combined with IL-6, IL-21, or IL-23, and thereafter directs the expression of the Th17 lineage cytokines. To study the mechanism of action of ROR gamma, an insect cell-based assay was screened. This Drosophila Schneider cell line was stably transfected with two vectors: a gene expressing a fusion of the Gal4 DNA binding domain and ROR gamma transactivation domain under the control of the metallothionine promoter and a Photinus luciferase reporter regulated by the Gal4 binding site enhancer, UAS. […] Small molecule inhibitors of ROR gamma activity are detected by a decrease in luciferase reporter activity.
Assay Protocol Summary: For screening, 600 cells in 4 uL/well were dispensed into white solid 1536-well plates (Grenier) using a solenoid-based dispenser. Following transfer of 23 nL compound or DMSO vehicle by a pin tool, the plates were incubated 1 hr at ambient temperature, and 1 uL/well copper sulfate (700 uM final concentration) was added. The plates were centrifuged 15 s at 1000 RPM and incubated 20 hr at ambient temperature. After addition of 1.5 uL Photinus luciferase detection reagent, the plates were incubated 10 min at ambient temperature and then read by an ViewLux (Perkin Elmer) to detect luminescence. Keywords: NIH Roadmap, MLPCN, MLI, MLSMR, qHTS, NCGC, qHTS, nuclear hormone receptor, retinoic acid-related orphan receptor, ROR gamma
`COc1cc(O)c(C(CC(=O)N2CCCCC2)c2ccc3c(c2)OCO3)c(OC)c1` (stereo not given): the Potency was 20.4 µM (active).

Regarding `COc1ccc(C(=O)/C=C/c2ccc(OC)cc2OC)c(O)c1`, the Potency is 0.575 µM (active).

In the case of `COc1ccc(C(CC(=O)N2CCCC(C)C2)c2c(O)cc(OC)cc2OC)c(OC)c1` (stereo not given), the Potency result is “inactive”.

With `CN1CCN(C(=O)CCN2C(=O)/C(=C\c3ccccc3F)SC2=S)CC1`, the Potency was 18.2 µM (active).

As for `CC1CCCN(C(=O)CC(c2ccc3c(c2)OCO3)c2ccc(O)cc2O)C1` (stereo not given), the Potency result is “inactive”.

As for `COc1cc(O)c(C(CC(=O)N2CCCC(C)C2)c2cccs2)c(OC)c1` (stereo not given), the Potency was 7.24 µM (active).

As for `COc1ccc(OC)c(NC(=S)N(CCc2c(C)[nH]c3ccccc23)Cc2cccs2)c1`, the Potency is 12.9 µM (active).

For `COc1cc(O)c(C(CC(=O)N2CCCC(C(=O)c3ccccc3)C2)c2ccc3c(c2)OCO3)c(OC)c1` (stereo not given), the Potency result is “inactive”.

Take `COc1cc(O)c(C(CC(=O)N2CCCC(C)C2)c2ccc(OC)c(OC)c2)c(OC)c1` (stereo not given): the Potency was 9.11 µM (active).

As to `COc1ccc(C(CC(=O)Nc2ccc(F)cc2)c2ccccc2)cc1` (stereo not given), the Potency entry was “inactive”.

As to `COc1cc(O)c(C(CC(=O)N2CC(C)OC(C)C2)c2ccc3c(c2)OCO3)c(OC)c1` (stereo not given), the Potency was 1.29 µM (active).

For the compound `COc1cc(O)c(C(CC(=O)Nc2cccc3ccccc23)c2ccc3c(c2)OCO3)c(OC)c1` (stereo not given), the Potency entry was “inactive”.

`COc1cc(O)c(C(CC(=O)N2CCCCC2)c2ccc(OC)c(OC)c2)c(OC)c1` (stereo not given): the Potency entry was “inactive”.

Take `COc1cc(O)c(C(CC(=O)N2CCC(C)CC2)c2ccc(C)cc2)c(OC)c1` (stereo not given): the Potency is 14.4 µM (active).

With `COc1cc(O)c(C(CC(=O)NC2CCC(C)CC2)c2ccc3c(c2)OCO3)c(OC)c1` (stereo not given), the Potency result is “inactive”.

`COc1cc(O)c(C(CC(=O)N2CCC(Cc3ccccc3)CC2)c2ccc(OC)c(OC)c2)c(OC)c1` (stereo not given): the Potency result was “inactive”.

Regarding `Cc1cc(C)c2sc(NC(=O)c3ccc(N4C(=O)CCC4=O)cc3)nc2c1`, the Potency is 0.229 µM (active).

For the compound `CCOc1ccc(C(CC(=O)N2CCCC(C)C2)c2c(O)cc(OC)cc2OC)cc1` (stereo not given), the Potency is 4.07 µM (active).

On to `CC1=C(\C=C/C(C)=C/C=C\C(C)=C\C(=O)O)C(C)(C)CCC1`, for which the activity change, negative = inhibition was -12.4% [at 20 µM].

With `COc1cc(O)c(C(CC(=O)NC2CCCc3ccccc32)c2ccc3c(c2)OCO3)c(OC)c1` (stereo not given), the Potency result was “inactive”.

Consider `COc1cc(O)c(C(CC(=O)N2CCCC2)c2ccc3c(c2)OCO3)c(OC)c1` (stereo not given), for which the Potency result was “inactive”.

Take `COc1cc(O)c(C(CC(=O)N2CCCC(c3ccccc3)C2)c2ccc3c(c2)OCO3)c(OC)c1` (stereo not given): the Potency result is “inactive”.

Regarding `COc1ccc(C(CC(=O)N2CCCC(C)C2)c2ccccc2)cc1` (stereo not given), the Potency result is “inactive”.

With `CCOC(=O)C1CCN(CC(=O)Nc2cc(C)nn2-c2nc3ccccc3s2)CC1`, the Potency is 5.75 µM (active).

With `CCC1CCCN(C(=O)CC(c2ccc3c(c2)OCO3)c2c(O)cc(OC)cc2OC)C1` (stereo not given), the Potency is 3.23 µM (active).

On to `COc1cc(O)c(C(CC(=O)N2CCc3ccccc3C2)c2ccc3c(c2)OCO3)c(OC)c1` (stereo not given), for which the Potency entry was “inactive”.

Regarding `COc1cc(O)c(C(CC(=O)N2CCCC(C#N)C2)c2ccc3c(c2)OCO3)c(OC)c1` (stereo not given), the Potency result was “inactive”.

Regarding `Cc1cccc(-c2nc3cc(NC(=O)C4CCCO4)ccc3o2)c1` (stereo not given), the Potency is 0.724 µM (active).

Take `Cc1ccc(Sc2cncc3sc(C(N)=O)cc23)cc1`: the Potency is 0.204 µM (active).

On to `COc1cc(O)c(C(CC(=O)N2CCCC(C)C2)c2ccc3c(c2)OCO3)c(OC)c1` (stereo not given), for which the Potency was 3.63 µM (active) and 3.23 µM (active).

With `COC(=O)Cn1c(CN2CCc3ccccc3C2)nc2c1c(=O)n(C)c(=O)n2C`, the Potency is 6.45 µM (active).

As to `CCC(=O)C1CCCN(C(=O)CC(c2ccc3c(c2)OCO3)c2c(O)cc(OC)cc2OC)C1` (stereo not given), the Potency entry is “inactive”.

Consider `CCN(CC)c1ccc(/C=N/n2c(-c3ccccc3Br)n[nH]c2=S)cc1`, for which the Potency is 1.62 µM (active).

Regarding `COc1cc(O)c(C(CC(=O)N2CCCC(C)(C)C2)c2ccc3c(c2)OCO3)c(OC)c1` (stereo not given), the Potency was 5.12 µM (active).

As to `COCC1CCCCN1C(=O)c1cc(COc2ccc3ncccc3c2)on1` (stereo not given), the Potency was 11.5 µM (active).

In the case of `COc1cc(O)c(C(CC(=O)N2CCCCC2)c2ccc(C)cc2)c(OC)c1` (stereo not given), the Potency was 32.3 µM (active).

On to `O=C(CCCN1C(=O)/C(=C/c2ccccc2Cl)SC1=S)Nc1cccnc1`, for which the Potency is 1.82 µM (active).

Turning to `O=C(/C=C/c1ccc(S(=O)(=O)N2CCOCC2)cc1)NC(=S)Nc1ccc(N2CCOCC2)cc1`, the Potency was 2.04 µM (active).

As for `Cc1ccc(C)c(/C=N/n2cc(-c3ccccc3)[nH]c2=S)c1`, the Potency was 0.575 µM (active).

As for `COc1ccc(-c2nnc(-c3ccc(N(C)C)cc3)o2)cc1`, the Potency was 1.29 µM (active).

The values are drawn from PubChem BioAssay AID489037 (National Center for Advancing Translational Sciences (NCATS), 2010).
